According to PubChem BioAssay (Tox21):
Results filed as inconclusive are left out. The source made the active and inactive calls. Unless noted, the call rests on the fitted dose curve; in most records, active means well fitted curve in the direction sought with a large enough effect in the repeat runs; inconclusive means weak or mixed curves; inactive means flat fitted curve, though single readings scatter.

Experiments:
[1] = qHTS assay to test for compound auto fluorescence at 535 nm (green) in HEK293 cells (AID 720680)
[2] = qHTS assay to test for compound auto fluorescence at 460 nm (blue) in HEK293 cell free culture (AID 720681); further: potency means the concentration at half of the fitted maximal effect
In short: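 Test compounds were pinned into cell-free culture medium (DMEM with 10% FBS) and fluorescence was read directly at Ex/Em 405/460 nm. Signals were expressed as fluorescence equivalents of triamterene, with DMSO vehicle as control.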

[3] = qHTS assay to test for compound auto fluorescence at 535 nm (green) in HEK293 cell free culture (AID 720682)
In short: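 Read-out: 485/535 nm fluorescence intensity, calibrated against fluorescein. Medium only (DMEM + 10% FBS, no cells); test compound or DMSO vehicle added by pintool before plate reading.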

[4] = qHTS assay to test for compound auto fluorescence at 590 nm (red) in HEK293 cell free culture (AID 720683)
In short: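 Tox21 10K library compounds were pinned into cell-free DMEM with 10% FBS and fluorescence was read at excitation 540 nm. Activity is expressed as Rose Bengal sodium equivalency.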

[5] = qHTS assay to test for compound auto fluorescence at 590 nm (red) in HepG2 cell free culture (AID 720684)
In short: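 Red fluorescence (540 nm excitation, 590 nm emission) was measured after compound transfer into cell-free MEM supplemented with 10% FBS. Values are equivalencies against Rose Bengal sodium.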

[6] = qHTS assay to test for compound auto fluorescence at 460 nm (blue) in HepG2 cell free culture (AID 720685)
In short: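 Compound (23 nL) or DMSO pinned into cell-free MEM with 10% FBS; blue fluorescence read at 405/460 nm excitation/emission, expressed as auto-fluorescence equivalency to triamterene.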

[7] = qHTS assay to test for compound auto fluorescence at 460 nm (blue) in HepG2 cells (AID 720687)
In short: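 Cells (2,000/well in MEM with 10% FBS) attached overnight at 37 C, then were exposed to compound or DMSO for 1 hr at 37 C, 5% CO2. Fluorescence read at Ex/Em 405/460 nm, expressed as triamterene-equivalent signal.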

[8] = target: Glucocorticoid receptor (Homo sapiens) (UniProt P04150); assay: qHTS assay to identify small molecule antagonists of the glucocorticoid receptor (GR) signaling pathway (AID 720692; active means well fitted inhibition curve with a large enough effect in the signal ratio in the repeat runs, not every such curve was filed as active; the % refers to the signal ratio; further: potency means the concentration at half of the fitted maximal effect)
Chain of Glucocorticoid receptor (Homo sapiens) (P04150 whole entry, looked up): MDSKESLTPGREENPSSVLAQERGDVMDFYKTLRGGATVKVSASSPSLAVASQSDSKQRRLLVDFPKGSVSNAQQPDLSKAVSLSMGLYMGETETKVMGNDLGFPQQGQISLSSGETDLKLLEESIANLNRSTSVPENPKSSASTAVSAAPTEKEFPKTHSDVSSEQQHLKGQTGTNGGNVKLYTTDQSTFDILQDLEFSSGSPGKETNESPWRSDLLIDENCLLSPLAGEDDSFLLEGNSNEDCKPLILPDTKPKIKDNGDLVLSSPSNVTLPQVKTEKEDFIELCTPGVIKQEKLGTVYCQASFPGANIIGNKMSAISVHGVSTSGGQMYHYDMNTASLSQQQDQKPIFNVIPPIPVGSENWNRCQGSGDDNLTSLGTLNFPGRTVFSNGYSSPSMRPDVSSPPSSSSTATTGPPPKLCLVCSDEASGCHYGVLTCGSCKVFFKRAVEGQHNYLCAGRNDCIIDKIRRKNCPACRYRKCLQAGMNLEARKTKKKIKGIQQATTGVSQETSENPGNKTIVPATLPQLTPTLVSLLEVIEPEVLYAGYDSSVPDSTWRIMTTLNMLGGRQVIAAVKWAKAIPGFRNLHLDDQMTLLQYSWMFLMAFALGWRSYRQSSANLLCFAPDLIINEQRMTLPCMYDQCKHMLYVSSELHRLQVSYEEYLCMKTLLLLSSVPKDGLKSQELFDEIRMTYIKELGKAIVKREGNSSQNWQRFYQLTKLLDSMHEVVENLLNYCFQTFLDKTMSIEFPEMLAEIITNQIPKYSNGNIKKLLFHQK
In short: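 Inhibition of glucocorticoid signalling is measured in HeLa cells with a GRE-controlled beta-lactamase reporter; cells are co-treated with compound and 5 nM dexamethasone (final) for 18 h before FRET substrate readout.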

[9] = target: Glucocorticoid receptor (Homo sapiens) (UniProt P04150); assay: qHTS assay to identify small molecule agonists of the glucocorticoid receptor (GR) signaling pathway (AID 720691; active means well fitted activation curve with a large enough effect in the signal ratio in the repeat runs, not every such curve was filed as active; the % refers to the signal ratio; further: potency means the concentration at half of the fitted maximal effect)
In short: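 qHTS in GR-bla HeLa cells: 4 h settling at 37 C/5% CO2, 18 h compound incubation at 37 C, 2 h LiveBLAzer B/G FRET substrate at room temperature, fluorescence intensity measured.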

[10] = qHTS assay to test for compound auto fluorescence at 535 nm (green) in HepG2 cell free culture (AID 720686)
On the % scale 0 is the no-effect control and ±100 the full control effect.

Cc1cc(SCc2sc(-c3ccc(C(F)(F)F)c(F)c3)nc2C)ccc1OCC(=O)O
inactive: outcome [1] | Potency [2] | outcome [3] | outcome [4] | outcome [5] | Potency [6] | Potency [7]

S=C=Nc1cccc2ccccc12
active: Potency [8] 17.2 µM
inactive: outcome [1] | Potency [2] | outcome [3] | outcome [4] | outcome [5] | Potency [6] | Potency [7]

N#C/C=C/C#N
inactive: outcome [1] | Potency [2] | outcome [3] | outcome [4] | outcome [5] | Potency [6] | Potency [7] | Potency [9]

CC1CCC(C(C)C)C(OC(=O)c2ccccc2N)C1 (stereo not given)
inactive: outcome [1] | Potency [2] | outcome [3] | outcome [4] | outcome [5] | Potency [6] | outcome [10] | Potency [7] | Potency [8]

N#CCCC(Br)(C#N)CBr (stereo not given)
inactive: outcome [1] | Potency [2] | outcome [3] | outcome [4] | outcome [5] | Potency [6] | Potency [7] | Potency [9]

CC(C)OC(=O)C(O)(c1ccc(Cl)cc1)c1ccc(Cl)cc1
inactive: outcome [1] | Potency [2] | outcome [3] | outcome [4] | outcome [5] | Potency [6] | Potency [7] | Potency [9]
active: Potency [8] 30.9 µM

ClC1=C(Cl)C2(Cl)C3C(Cl)C(Cl)CC3C1(Cl)C2(Cl)Cl (stereo not given)
inactive: outcome [1] | Potency [2] | outcome [3] | outcome [4] | outcome [5] | Potency [6] | Potency [7]

CCN(CC)c1c([N+](=O)[O-])cc(C(F)(F)F)c(N)c1[N+](=O)[O-]
inactive: outcome [1] | Potency [2] | outcome [3] | outcome [4] | outcome [5] | Potency [6] | Potency [7]

Cn1cc(C2=C(c3cn(C4CCN(Cc5ccccn5)CC4)c4ccccc34)C(=O)NC2=O)c2ccccc21
inactive: outcome [1] | Potency [2] | outcome [3] | outcome [4] | outcome [5] | Potency [6] | outcome [10] | Potency [7]
active: Potency [8] 1.34 µM

COP(=O)(OC)SCn1c(=O)oc2cc(Cl)cnc21
inactive: outcome [1] | Potency [2] | outcome [3] | outcome [4] | outcome [5] | Potency [6] | Potency [7] | Potency [9]

[Cd+2].[Cl-].[Cl-]
inactive: outcome [1] | Potency [2] | outcome [3] | outcome [4] | outcome [5] | Potency [6] | Potency [7]

O=C(O)C1C2CCC(O2)C1C(=O)O (stereo not given)
inactive: outcome [1] | Potency [2] | outcome [3] | outcome [4] | outcome [5] | Potency [6] | Potency [7] | Potency [9] | Potency [8]

CC(=O)Nc1ccc2c(c1)Cc1ccccc1-2
inactive: outcome [1] | Potency [2] | outcome [3] | outcome [4] | outcome [5] | Potency [6] | Potency [7]

O=[N+]([O-])c1ccc2ccc3cccc4ccc1c2c34
inactive: outcome [1] | Potency [2] | outcome [3] | outcome [4] | Potency [6] | outcome [10] | Potency [7]

C[C@@H]1O[C@@H](O[C@@H]2C=C3CC[C@@H]4[C@H](CC[C@]5(C)[C@@H](c6ccc(=O)oc6)CC[C@]45O)[C@@]3(C)CC2)[C@H](O)[C@H](O)[C@H]1O
inactive: fluorescence, % of fluorescein [1] 0.0243% [at 18.6 µM] | fluorescence, % of fluorescent control [2] 0.328% [at 18.6 µM] | activity change [3] 0.0268% [at 18.6 µM] | fluorescence, % of fluorescent control [4] -0.024% [at 18.6 µM] | fluorescence, % of Rose Bengal [5] -0.272% [at 18.6 µM] | fluorescence, % of fluorescent control [6] 0.14% [at 18.6 µM] | fluorescence, % of fluorescent control [7] 0.187% [at 18.6 µM] | Potency [9]
active: Potency [8] 0.0574 µM

Cc1c(Cl)c(=O)oc2cc(OP(=O)(OCCCl)OCCCl)ccc12
inactive: outcome [1] | outcome [3] | outcome [4] | outcome [5] | Potency [9] | Potency [8]
active: Potency [2] 12.6 µM

ClC1=C(Cl)C2(Cl)C3C(Cl)C=CC3C1(Cl)C2(Cl)Cl (stereo not given)
inactive: outcome [1] | Potency [2] | outcome [3] | outcome [4] | outcome [5] | Potency [6] | Potency [7]

CCC[CH2][Sn]([CH2]CCC)([CH2]CCC)[O]C(=O)c1ccccc1
inactive: outcome [1] | Potency [2] | outcome [3] | outcome [4] | outcome [5] | Potency [6] | Potency [7]

CCOc1cc(C(C)(C)C)ccc1C1COC(c2c(F)cccc2F)=N1 (stereo not given)
inactive: outcome [1] | Potency [2] | outcome [3] | outcome [4] | outcome [5] | Potency [6] | Potency [7]

Nc1ccc(Cc2ccc(N)c(Cl)c2)cc1Cl
active: Potency [8] 42.2 µM
inactive: outcome [1] | Potency [2] | outcome [3] | outcome [4] | outcome [5] | Potency [6] | Potency [7] | Potency [9]

CCOC(=O)C1(c2ccccc2)CCN(CCC(C#N)(c2ccccc2)c2ccccc2)CC1
inactive: outcome [1] | Potency [2] | outcome [3] | outcome [4] | outcome [5] | Potency [6] | Potency [7]
active: Potency [9] 60 µM

CS(=O)(=O)c1ccc(C(=O)C2C(=O)CCCC2=O)c([N+](=O)[O-])c1
inactive: outcome [1] | Potency [2] | outcome [3] | outcome [4] | outcome [5] | Potency [6] | Potency [7] | Potency [9]

CC(C)Oc1cccc(NC(=O)c2ccccc2C(F)(F)F)c1
inactive: outcome [1] | Potency [2] | outcome [3] | outcome [4] | outcome [5] | Potency [6] | Potency [7] | Potency [9]

CCc1nn(C)c(C(=O)NCc2ccc(C(C)(C)C)cc2)c1Cl
inactive: outcome [1] | Potency [2] | outcome [3] | outcome [4] | outcome [5] | Potency [6] | Potency [7]

NNC(=O)c1ccccc1
inactive: outcome [1] | Potency [2] | outcome [3] | outcome [4] | outcome [5] | Potency [6] | Potency [7] | Potency [9]

O=C(O)COc1nc(Cl)c(Cl)cc1Cl
inactive: outcome [1] | Potency [2] | outcome [3] | outcome [4] | outcome [5] | Potency [6] | Potency [7] | Potency [9]

CN(C)CCc1c[nH]c2cccc(O)c12
inactive: outcome [1] | Potency [2] | outcome [3] | outcome [4] | outcome [5] | Potency [6] | Potency [7] | Potency [9] | Potency [8]

Nc1ccccc1C(=O)OC/C=C/c1ccccc1
inactive: outcome [1] | Potency [2] | outcome [3] | outcome [4] | outcome [5] | Potency [6] | Potency [7] | Potency [9] | Potency [8]

O=c1oc2ccccc2c(O)c1Cc1c(O)c2ccccc2oc1=O
inactive: fluorescence, % of fluorescein [1] 0.155% [at 18.6 µM] | fluorescence, % of fluorescent control [2] 0.0571% [at 18.6 µM] | activity change [3] 0.109% [at 18.6 µM] | fluorescence, % of fluorescent control [4] 0.108% [at 18.6 µM] | fluorescence, % of Rose Bengal [5] 0.445% [at 18.6 µM] | fluorescence, % of fluorescent control [6] -0.0804% [at 18.6 µM] | fluorescence, % of fluorescent control [7] 0.0049% [at 18.6 µM]

O=C1NCN(c2ccccc2)C12CCN(CC1COc3ccccc3O1)CC2 (stereo not given)
inactive: outcome [1] | Potency [2] | outcome [3] | outcome [4] | outcome [5] | Potency [6] | Potency [7]

CCOCn1c(-c2ccc(Cl)cc2)c(C#N)c(Br)c1C(F)(F)F
inactive: outcome [1] | Potency [2] | outcome [3] | outcome [4] | Potency [6] | outcome [10] | Potency [7] | Potency [9]

Cc1cc(C(C)(C)c2cc(C)c(O)c(C)c2)cc(C)c1O
inactive: outcome [1] | Potency [2] | outcome [3] | outcome [4] | Potency [6] | outcome [10] | Potency [7]
active: Potency [8] 4.74 µM

O=CC(Br)(Br)Br
inactive: outcome [1] | Potency [2] | outcome [3] | outcome [4] | Potency [6] | outcome [10] | Potency [7]

CCCOCC(=Nc1ccc(Cl)cc1C(F)(F)F)n1ccnc1
inactive: outcome [1] | Potency [2] | outcome [3] | outcome [4] | Potency [6] | outcome [10] | Potency [7]
